Results taken from PubChem BioAssay (NCI).
The panel holds about 79,000 compounds, 15% with a hit somewhere; the sample as a whole holds those more often. The source made the active and inactive calls. Rule as the data show it: active = growth inhibition above about 70%; inactive = the rest.

Key:
[1] = NCI Yeast Anticancer Drug Screen. Data for the mec2-1 strain (AID 157); conditions: S. cerevisiae mec2-1 strain, active compounds read high
In short: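 Mutant yeast (mec2-1) grown with compound; growth inhibition relative to vehicle control reported.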

[2] = NCI Yeast Anticancer Drug Screen. Data for the rad14 strain (AID 159);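 also: 0% = growth of vehicle-treated control cultures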; conditions: S. cerevisiae rad14 strain growth inhibition, active compounds read high
In short: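 Vehicle-treated cultures served as the baseline for growth inhibition of a DNA repair-mutant yeast strain exposed to each compound.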

[3] = NCI Yeast Anticancer Drug Screen. Data for the sgs1 mgt1 strain (AID 161);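 also: 0% = growth of cultures given vehicle only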; conditions: S. cerevisiae sgs1 mgt1 strain, active compounds read high
In short: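 Growth of a repair-deficient yeast mutant was monitored after compound treatment and expressed as inhibition relative to vehicle-treated cultures.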

[4] = NCI Yeast Anticancer Drug Screen. Data for the CLN2oe strain (AID 163);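 also: 0% = growth of vehicle-only control cultures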; conditions: S. cerevisiae CLN2oe strain, active compounds read high
In short: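 Compounds are applied to yeast harbouring a defined cell-cycle control change; reduced growth compared with vehicle-treated controls gives the value.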

[5] = NCI Yeast Anticancer Drug Screen. Data for the cln2 rad14 strain (AID 165);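 also: 0% = growth equal to vehicle treated cultures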; conditions: S. cerevisiae cln2 rad14 strain, active compounds read high
In short: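 Readout is yeast growth inhibition versus vehicle-treated controls, using a strain with cln2 and rad14 alterations exposed to compound.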

[6] = NCI Yeast Anticancer Drug Screen. Data for the wt2 strain (AID 169);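 also: 0% = growth of vehicle-treated yeast cultures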; conditions: S. cerevisiae wt2 strain growth inhibition, active compounds read high
In short: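 Against vehicle-treated controls, the growth of yeast exposed to each compound was compared, and the inhibition was recorded.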

[7] = NCI Yeast Anticancer Drug Screen. Data for the mlh1 strain (AID 171);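 also: 0% = growth of vehicle-treated control cultures of the same strain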; conditions: S. cerevisiae mlh1 strain growth inhibition, active compounds read high
In short: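 Measured: yeast growth. Reference: vehicle-treated controls. Organism: strain with a defined alteration affecting DNA damage repair or cell cycle control, treated with compound.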

[8] = NCI Yeast Anticancer Drug Screen. Data for the sgs1 strain (AID 173);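 also: 0% = growth of vehicle-only control cultures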; conditions: S. cerevisiae sgs1 mutant, active compounds read high
In short: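 Each compound was added to cultures of the altered yeast strain. Growth was recorded, and inhibition was derived by comparison with vehicle controls.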

[9] = NCI Yeast Anticancer Drug Screen. Data for the mlh1 rad18 strain (AID 175); conditions: S. cerevisiae mlh1 rad18 strain growth inhibition, active compounds read high
In short: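 Genetically defined yeast (DNA repair-deficient) exposed to compounds; growth inhibition determined relative to vehicle.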

[10] = NCI Yeast Anticancer Drug Screen. Data for the rad52 strain (AID 147);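 also: 0% = growth of vehicle-treated control cultures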; conditions: S. cerevisiae rad52 mutant growth inhibition, active compounds read high
In short: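 The repair-mutant yeast strain was incubated with compounds, then growth was read and inhibition derived relative to vehicle.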

[11] = NCI Yeast Anticancer Drug Screen. Data for the wt1 strain (AID 149);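 also: 0% = growth of vehicle-treated wt1 cultures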; conditions: S. cerevisiae wt1 strain (SPY 50644) growth inhibition, active compounds read high
In short: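 Vehicle-normalised growth inhibition; strain wt1; compound exposure.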

[12] = NCI Yeast Anticancer Drug Screen. Data for the rad50EPP+ strain (AID 151);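 also: 0% = growth of vehicle-treated control cultures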; conditions: S. cerevisiae rad50 mutant strain, active compounds read high
In short: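 Vehicle-normalised growth inhibition; rad50EPP+ yeast strain, altered in DNA damage repair, compound-treated.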

[13] = NCI Yeast Anticancer Drug Screen. Data for the mgt1 strain (AID 153); conditions: S. cerevisiae mgt1 mutant growth inhibition, active compounds read high
In short: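 Vehicle-normalized growth inhibition is determined in mgt1 yeast, a strain selected for a defined alteration in DNA repair or cell cycle control.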

[14] = NCI Yeast Anticancer Drug Screen. Data for the rad50 strain (AID 155);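 also: 0% = growth of vehicle-only cultures of the same strain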; conditions: S. cerevisiae rad50 strain growth inhibition, active compounds read high
In short: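 A DNA repair-deficient yeast mutant serves as the test organism; compound-induced growth inhibition is calculated against vehicle-treated cells.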

[15] = NCI Yeast Anticancer Drug Screen. Data for the bub3 strain (AID 167); conditions: S. cerevisiae bub3 mutant strain, active compounds read high
In short: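 Inhibition values come from growth of compound-treated mutant yeast normalised to vehicle-treated controls.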

[16] = NCI Yeast Anticancer Drug Screen. Data for the rad18 strain (AID 177); conditions: S. cerevisiae rad18 mutant growth inhibition, active compounds read high
In short: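 Vehicle-treated cultures served as the baseline for scoring compound-induced growth inhibition in DNA-repair-mutant yeast.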

[17] = at 5.0 µM (retest, dose inferred, filed as 0.5)
[18] = at 50.0 µM (retest, dose inferred, filed as 5.0)

Measured: growth inhibition

COc1cc(C2c3cc4c(cc3[C@@H](Nc3ccc(N)cc3)C3COC(=O)[C@H]23)OCO4)cc(OC)c1O (stereo partly drawn)
inactive: [2]; at 1.2 µM 2% | [2]; at 33.0 µM 37% | [3]; [17] 18% | [4]; at 1.2 µM 0% | [4]; at 3.7 µM 62% | [4]; at 33.0 µM 41% | [5]; [17] 20% | [6]; at 1.2 µM -1% | [6]; at 3.7 µM 42% | [7]; at 1.2 µM -4% | [8]; at 1.2 µM 16%
active: [1]; [17] 70% | [1]; at 11.0 µM 95% | [1]; at 33.0 µM 93% | [1]; [18] 96% | [1]; at 50.0 µM 90% | [1]; at 100.0 µM 88% | [2]; at 3.7 µM 71% | [2]; at 11.0 µM 95% | [2]; at 100.0 µM 92% | [3]; [18] 94% | [3]; at 50.0 µM 85.3% | [4]; at 11.0 µM 92% | [4]; at 100.0 µM 88% | [5]; [18] 90% | [5]; at 50.0 µM 85.9% | [6]; at 11.0 µM 92% | [6]; at 33.0 µM 94% | [6]; at 100.0 µM 93% | [7]; at 3.7 µM 74% | [7]; at 11.0 µM 93% | [7]; at 33.0 µM 93% | [7]; at 100.0 µM 90% | [8]; at 3.7 µM 77% | [8]; at 11.0 µM 92% | [8]; at 33.0 µM 94% | [8]; at 100.0 µM 88% | [9]; [17] 70% | [9]; [18] 94% | [9]; at 50.0 µM 85.9%

CC[C@@]1(O)C(=O)OCc2c1cc1n(c2=O)Cc2cc3ccccc3nc2-1
active: [10]; at 1.2 µM 97% | [10]; at 3.7 µM 98% | [10]; at 11.0 µM 98% | [10]; at 33.0 µM 97% | [10]; at 100.0 µM 95% | [11]; at 11.0 µM 90% | [11]; at 33.0 µM 94% | [11]; at 100.0 µM 95% | [12]; at 1.2 µM 89% | [12]; at 3.7 µM 95% | [12]; at 11.0 µM 97% | [12]; at 33.0 µM 97% | [12]; at 100.0 µM 96% | [13]; at 11.0 µM 79% | [13]; at 33.0 µM 91% | [13]; at 100.0 µM 92% | [14]; at 1.2 µM 97% | [14]; at 3.7 µM 97% | [14]; [17] 97% | [14]; at 11.0 µM 96% | [14]; at 33.0 µM 96% | [14]; [18] 97% | [14]; at 50.0 µM 86.9% | [14]; at 100.0 µM 95% | [1]; at 3.7 µM 95% | [1]; [17] 73% | [1]; at 11.0 µM 97% | [1]; at 33.0 µM 98% | [1]; [18] 98% | [1]; at 50.0 µM 88.2% | [1]; at 100.0 µM 97% | [2]; at 11.0 µM 89% | [2]; at 33.0 µM 97% | [2]; at 100.0 µM 96% | [3]; [18] 95% | [3]; at 50.0 µM 81.7% | [4]; at 11.0 µM 89% | [4]; at 33.0 µM 93% | [4]; at 100.0 µM 91% | [5]; [18] 89% | [15]; at 11.0 µM 90% | [15]; at 33.0 µM 95% | [15]; [18] 90% | [15]; at 50.0 µM 78.5% | [15]; at 100.0 µM 96% | [6]; at 11.0 µM 92% | [6]; at 33.0 µM 97% | [6]; at 100.0 µM 96% | [7]; at 11.0 µM 84% | [7]; at 33.0 µM 93% | [7]; at 100.0 µM 93% | [8]; at 3.7 µM 82% | [8]; at 11.0 µM 95% | [8]; at 33.0 µM 96% | [8]; at 100.0 µM 95% | [9]; [18] 93% | [9]; at 50.0 µM 81.7% | [16]; at 11.0 µM 89% | [16]; at 33.0 µM 93% | [16]; at 100.0 µM 94%
inactive: [11]; at 1.2 µM 2% | [11]; at 3.7 µM 39% | [13]; at 1.2 µM 0% | [13]; at 3.7 µM 6% | [1]; at 1.2 µM 47% | [2]; at 1.2 µM 21% | [2]; at 3.7 µM 55% | [3]; [17] 53% | [4]; at 1.2 µM 8% | [4]; at 3.7 µM 55% | [5]; [17] 14% | [5]; at 50.0 µM 58% | [15]; at 1.2 µM -12% | [15]; at 3.7 µM 15% | [15]; [17] -16% | [6]; at 1.2 µM 17% | [6]; at 3.7 µM 57% | [7]; at 1.2 µM -2% | [7]; at 3.7 µM 35% | [8]; at 1.2 µM 29% | [9]; [17] 39% | [16]; at 1.2 µM -6% | [16]; at 3.7 µM 20%
